# From PubChem
# Tb PFK inh-1: qHTS Assay to Find Inhibitors of T. brucei phosphofructokinase; Potency, µM (top dose mostly 57.5 µM), without a hit: at the highest dose activity, negative = inhibition, hits mostly inhibitors; 330,000 compounds, 0.17% hits; T. brucei PFK, ADP-Glo luminescence; ATP-dependent 6-phosphofructokinase (Trypanosoma brucei brucei), O15648;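 further: potency means the concentration at half of the fitted maximal effect; 0% = uninhibited 1x PFK enzyme wells and -100% = no-enzyme wells; nearly all actives have a fitted effect of over 60% in size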
#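 Luminescent ADP detection (ADP-Glo, two-step: ATP depletion then ADP-to-ATP conversion for luciferase) reported PFK activity after 45 min room-temperature reaction of 1.25 nM enzyme with 0.5 mM F6P and 0.1 mM ATP at pH 8.0.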
# Menin-MLL FL inh: qHTS Assay for Inhibitors Targeting the Menin-MLL Interaction in MLL Related Leukemias: Competition With Fluorescein Labeled MLL-derived Peptide; 290,000 tested, under 10 active; AID 1766, 2009; Fluorescence polarization, fluorescein-MLL peptide displacement from menin; FP activity change, % at 61.4 µM; active means well fitted curve in the direction sought with a large enough effect in the polarisation, not every such curve was filed as active; inconclusive means small, poorly fitted or top-dose-only effect, or effect the other way, or a change in a side signal; inactive means no such curve, though single readings can be large or run the other way; the % refers to the polarisation; further: % of control where 0% means no effect
# Menin-MLL TR inh: qHTS Assay for Inhibitors Targeting the Menin-MLL Interaction in MLL Related Leukemias: Competition With Texas Red Labeled MLL-derived Mutant Peptide. AID 1768, 2009. Potency, µM (series often up to 61.6 µM), for inactives: at the highest dose FP activity change, negative = inhibition, hits mostly inhibitors. Menin + Texas Red MLL mutant peptide, fluorescence polarization. 270,000 compounds, 0.23% hits; active means well fitted inhibition curve with a large enough effect in the polarisation, with a control signal flat, not every such curve was filed as active; inconclusive means small, poorly fitted or top-dose-only effect, or effect the other way, or a change in a side signal; inactive means no such curve, though single readings can be large or run the other way; the % refers to the polarisation; further: potency means the concentration at half of the fitted maximal effect; % of control where 0% means no effect
# CXXC DNA block: qHTS Fluorescence Polarization Assay for Inhibitors of MLL CXXC domain - DNA interaction; MLL-CXXC / FITC-HOXA9 DNA fluorescence polarization; Potency, µM (highest dose often 115 µM), for the others: at the highest dose activity change, negative = inhibition, most hits filed as inhibitors; 290,000 compounds, 0.037% hits; active means well fitted inhibition curve with a large enough effect in the polarisation, with a control signal flat, not every such curve was filed as active; inconclusive means small, poorly fitted or top-dose-only effect, or effect the other way, or a change in a side signal; inactive means no such curve, though single readings can be large or run the other way; the % refers to the polarisation; further: potency means the concentration at half of the fitted maximal effect
#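 Steps: dispense CXXC domain solution (7 uM) → pin compounds or unlabeled HOX-A9 DNA control → 5 min ambient → add FLSN-HOX-A9 solution (50 nM) → spin → 30 min ambient → fluorescence polarization. Tris pH 7.5/NaCl/DTT/BSA buffer.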
# RGS12 GoLoco inh: qHTS Assay for Inhibitors of RGS12 GoLoco Motif Activity (Red Fluorophore). Guanine nucleotide-binding protein G(i) subunit alpha-1 (Homo sapiens), P63096. Gai1:RGS12 GoLoco peptide FP, rhodamine, 10 min. Potency, µM (series often up to 61.6 µM), for the others: top-dose activity, negative = inhibition, usual class: inhibitors. 230,000 compounds, 0.44% hits. AID 880, 2007; active means well fitted inhibition curve with a large enough effect, not every such curve was filed as active; inactive means no such curve, though single readings can be large or run the other way; further: potency means the concentration at half of the fitted maximal effect; on the % scale 0 is the no-effect control and ±100 the full control effect; nearly all actives have a fitted effect of over 30% in size
# Tb PFK KinaseGlo: Tb PFK orthogonal confirmatory assay using ATP depletion (Kinase-Glo Plus) as an alternative measure of Tb PFK activity: Hit Validation; shares compounds with Tb PFK inh-1; Tb PFK enzyme, ATP depletion, Kinase-Glo Plus luminescence; Potency, µM (top dose mostly 57.5 µM), inactives show at the top dose inhibition; 1,100 compounds, 47% hits; AID 504636, 2011; calls by dose curve; further: potency means the concentration at half of the fitted maximal effect; nearly all actives have a fitted effect of over 60% in size
# Tb PFK inh-2: Inhibitors of T. brucei phosphofructokinase: Hit Validation | shares compounds with Tb PFK inh-1 | purified T. brucei PFK, ADP-Glo luminescence, 45 min | Potency, µM (top dose mostly 57.5 µM), for inactives: at the top dose activity change, negative = inhibition, actives largely listed as inhibitors | 1,100 compounds, 41% hits;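 further: potency means the concentration at half of the fitted maximal effect; plate controls were full PFK enzyme control for no effect and no enzyme control for full effect; nearly all actives have a fitted effect of over 60% in size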
# * hit, by the source's call; ? = inconclusive; nt = no result shown; [ ] = remark or other dose. An excerpt weighted towards active compounds, which were near 0.43% of everything screened. Unless noted, the call rests on the fitted dose curve; in most records, active means well fitted inhibition curve with a large enough effect; inconclusive means small, poorly fitted or top-dose-only effect, or effect the other way; inactive means flat fitted curve, though single readings scatter.
SMILES,Tb PFK inh-1,Menin-MLL FL inh,Menin-MLL TR inh,CXXC DNA block,RGS12 GoLoco inh,Tb PFK KinaseGlo,Tb PFK inh-2
O=C1/C(=C/c2cccnc2)CC/C1=C\c1cccnc1,0%,-5,-17%,-9%,5%,nt,nt
CC(C)(C)[C@H](NC(=O)c1ccc(N)c(Cl)c1)C(=O)N1CCC[C@H]1C(=O)N[C@H](C#N)Cc1nn[nH]n1,9%,nt,nt,nt,nt,nt,nt
O=C(O)c1ccc(-n2cccc2/C=C2/SC(=O)N(CC(=O)N3CCCC3)C2=O)cc1,?,?,3%,-2%,nt,4.8µM*,5.4µM*
CCN(CCCCOC(=O)c1ccc(OC)c(OC)c1)[C@@H](C)Cc1ccc(OC)cc1,nt,-3[24.8 µM],-18%[24.8 µM],-1%[51.4 µM],6%[21.6 µM],nt,nt
Cc1ccc(CN2C(=O)N/C(=C\c3cccn3-c3cccc(C(=O)O)c3)C2=O)cc1,?,20,15%,19%,10%,?,?
Cc1ccc(C(=O)O)cc1NC(=S)NC(=O)Cc1ccccc1,?,-4,-27%,-13%,-7%,-27%,?
CC(C)c1ccc(N2C(=O)NC(=O)/C(=C/C=C/c3ccco3)C2=O)cc1,-20%,?,19%,3%,126%,nt,nt
Cc1cccc(CSc2nnc3c(n2)[nH]c2ccccc23)c1,0%,-2,nt,3%,1%,nt,nt
O=C(Nc1nc(-c2ccc(S(=O)(=O)N3CCCC3)cc2)cs1)c1cccs1,-23%,0,?,22%,2%,nt,nt
O=c1oc2ccccc2c(O)c1[C@H]1c2ccc(O)cc2Oc2c1c(=O)oc1ccccc21,?,-1,nt,-10%,-19%,-26%,?
O=C(O)Cc1sc(-c2ccccc2Cl)nc1-c1ccccc1,?,4,0%,6%,-24%,0%,12%
O=[N+]([O-])c1ccc(Cl)c(Cl)c1Cl,4%,nt,nt,nt,8%,nt,nt
Cc1cc2c(C(F)(F)F)cc(=O)oc2c2c1NCCC2,-4%,?,-13%,?,2%,nt,nt
C/C(=N\NC(=O)C(C)Nc1cccc(Cl)c1)c1ccc([N+](=O)[O-])cc1 (configuration not stated),?,1,11%,1%,3%,?,?
COc1ccc2c(c1)C(=O)[C@H](OC(=O)NCCOc1ccccc1)[C@@H](c1ccc(OC)c(Br)c1)O2,nt,-1,12%,nt,2%,nt,nt
N#Cc1ccc(OCC(=O)Nc2ccc(S(=O)(=O)N3CCOCC3)cc2)cc1,12µM*,nt,nt,nt,nt,12µM*,30µM*
CS(=O)(=O)Nc1ccccc1C(=O)OCC(=O)N1CCC(c2ccccc2)=N1,?,nt,nt,nt,nt,?,?
CS(=O)(=O)N1CCN(Cc2ccc([N+](=O)[O-])cc2)CC1,?,2,-2%,-5%,-4%,?,?
NS(=O)(=O)c1ccc(NC(=O)Nc2ccc(Cl)cc2)cc1,12µM*,-3,31%,4%,-3%,6µM*,11µM*
C#CCOCCOCCOCCNc1nc(N2CCN(C(=O)[C@H]([C@@H](C)CC)n3cc([C@@H](N)CO)nn3)CC2)nc(N2CCN(C(=O)[C@H](CCCCN)n3cc([C@@H](N)C(C)CC)nn3)CC2)n1 (some centres not stated),-1%,-4,0%,16%,4%,nt,nt
CCc1ccc(C(=O)N2CCN(c3ccc(NC(=O)c4cccnc4)cc3)CC2)cc1,-2%,nt,nt,-8%,nt,nt,nt
CC(=O)Nc1cc([As](=O)(O)O)ccc1O,?,1,-5%,-9%,12%,?,?
NS(=O)(=O)c1ccc(NC(=S)NCc2ccccc2)cc1,-26%,-4,-16%,-1%,5%,nt,nt
COc1ccccc1C(=O)Nc1nnc(-c2ccccc2)s1,-4%,-2,30%,1%,nt,nt,nt
Cc1cc(NS(=O)(=O)c2ccc(NC(=S)NCc3ccccc3)cc2)no1,19µM*,3,-7%,38%,20%,24µM*,?
SMILES,Tb PFK inh-1,Menin-MLL FL inh,Menin-MLL TR inh,CXXC DNA block,RGS12 GoLoco inh,Tb PFK KinaseGlo,Tb PFK inh-2
Cc1cc(C(=O)N/N=C\c2cc(C(C)(C)C)ccc2O)n[nH]1,2%,nt,nt,14%,nt,nt,nt
COc1cc(C)c(NC(=O)C(=S)NCCc2ccccc2)cc1C,?,2,6%,-13%,-2%,24µM*,?
CSCC[C@@H]1NC(=O)[C@@H](NC(=O)[C@H](CCCNC(=N)N)NC(=O)[C@H](CC(C)C)NC(=O)[C@H](CCSC)NC(=O)[C@H](CC(=O)O)NC(=O)[C@H](Cc2ccccc2)NC(=O)[C@@H](N)CC(=O)O)CSSC[C@@H](C(=O)N[C@@H](Cc2c[nH]c3ccccc23)C(=O)N[C@@H](CCC(N)=O)C(=O)N[C@@H](Cc2ccc(O)cc2)C(=O)O)NC(=O)[C@@H]2CCCN2C(=O)[C@H](CCCNC(=N)N)NC(=O)[C@H](Cc2ccccc2)NC(=O)[C@H](C(C)C)NC(=O)[C@H](CCCNC(=N)N)NC(=O)CNC(=O)[C@H](CC(C)C)NC1=O,nt,0,-3%,nt,nt,nt,nt
CCc1noc(C)c1C(=O)Nc1ccc(Cl)c(S(=O)(=O)N2CCCCC2)c1,13%,nt,nt,nt,nt,nt,nt
BrCCc1ccccc1,3%,nt,nt,nt,14%,nt,nt
CCc1nnc(NS(=O)(=O)c2ccc(NC(=O)COc3ccc(Cl)c(C)c3)cc2)s1,5.4µM*,-6,?,5%,-5%,2.4µM*,7.6µM*
Nc1c(S(=O)(=O)O)cc(Nc2ccc(Cl)cc2)c2c1C(=O)c1ccccc1C2=O,nt,0,?,nt,nt,nt,nt
COc1cccc2c1OC(=O)CC2c1ccccc1C (configuration not stated),nt,-2[94.6 µM],-16%[94.6 µM],nt,-8%[88.7 µM],nt,nt
OC[C@@H]1[C@@H](c2ccc(F)cc2)C(c2ccc(F)cc2)=NN1c1ccccc1,nt,8,?,nt,11%[88.7 µM],nt,nt
COc1ccc(C)cc1NC(=O)c1ccc2c(SCC(=O)O)c3c(nc2c1)CCCC3,?,6,nt,-5%,4%,-30%,?
Cc1ccccc1NC(=O)CSc1ccsc1[N+](=O)[O-],27µM*,10,18%,14%,6%,11µM*,17µM*
Cc1cc(-c2nnc(CCC(=O)N(CC3CCC3)CC3CCCO3)o2)no1 (configuration not stated),2%,-4,27%,1%,0%,nt,nt
Cc1c(Cl)sn(-c2ccc(Cl)cc2)c1=O,6.7µM*,5,38%,9%,14µM*,3µM*,5.4µM*
COc1ccc(C(=O)Nc2ccc(N3CCN(C(C)=O)CC3)cc2)cc1[N+](=O)[O-],0%,0,?,5%,-1%,nt,nt
O=C(O)c1ccccc1-c1ccc(/C=c2\sc3nc4cc(Br)cnc4n3c2=O)o1,?,?,9%,72%,14%,6µM*,12µM*
COCCCNC(=O)c1cc(=O)n(Cc2ccc(Cl)cc2)c2ccccc12,11µM*,-9,?,1%,-2%,24µM*,?
CC(=O)c1c(C)nc(-c2ccc(Cl)cc2)nc1N,?,45,12%,?,24%,?,?
